Reference: the supplement of paper PMC10849652
The full data set covers some 7,900 targets. This sample favours those with a hit. About 0.6% of all pairs of compound and target were hits.

What follows are targets tested with CCN(CC)Cc1ccc2cc(COC(=O)Nc3ccc(C(=O)NO)cc3)ccc2c1 [givinostat] (assay: log2 fold change, soluble protein after heating vs DMSO (PISA); higher = thermal stabilisation; K562 cells, 10 uM, 30 min; active = over 0.2 and 3.5 SD of the protein, either way, in both replicates (recomputed)).
Method in brief: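 K562 cells at 2×10^6 cells/mL were exposed to 10 μM compound for 30 min, then aliquots were heated for 3 min across 48°C-58°C, pooled, and extracted in PBS containing 0.5% NP-40 at 4°C. The supernatant after 21,000xg for 90 min was taken as soluble protein and measured by TMTpro 16plex LC-MS/MS with channel sums equalised. Thermal stability is reported relative to control samples, with values from duplicates. Fold changes are given on a log2 scale.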

Chain of UniProt A5YKK6 (A5YKK6 whole entry, looked up): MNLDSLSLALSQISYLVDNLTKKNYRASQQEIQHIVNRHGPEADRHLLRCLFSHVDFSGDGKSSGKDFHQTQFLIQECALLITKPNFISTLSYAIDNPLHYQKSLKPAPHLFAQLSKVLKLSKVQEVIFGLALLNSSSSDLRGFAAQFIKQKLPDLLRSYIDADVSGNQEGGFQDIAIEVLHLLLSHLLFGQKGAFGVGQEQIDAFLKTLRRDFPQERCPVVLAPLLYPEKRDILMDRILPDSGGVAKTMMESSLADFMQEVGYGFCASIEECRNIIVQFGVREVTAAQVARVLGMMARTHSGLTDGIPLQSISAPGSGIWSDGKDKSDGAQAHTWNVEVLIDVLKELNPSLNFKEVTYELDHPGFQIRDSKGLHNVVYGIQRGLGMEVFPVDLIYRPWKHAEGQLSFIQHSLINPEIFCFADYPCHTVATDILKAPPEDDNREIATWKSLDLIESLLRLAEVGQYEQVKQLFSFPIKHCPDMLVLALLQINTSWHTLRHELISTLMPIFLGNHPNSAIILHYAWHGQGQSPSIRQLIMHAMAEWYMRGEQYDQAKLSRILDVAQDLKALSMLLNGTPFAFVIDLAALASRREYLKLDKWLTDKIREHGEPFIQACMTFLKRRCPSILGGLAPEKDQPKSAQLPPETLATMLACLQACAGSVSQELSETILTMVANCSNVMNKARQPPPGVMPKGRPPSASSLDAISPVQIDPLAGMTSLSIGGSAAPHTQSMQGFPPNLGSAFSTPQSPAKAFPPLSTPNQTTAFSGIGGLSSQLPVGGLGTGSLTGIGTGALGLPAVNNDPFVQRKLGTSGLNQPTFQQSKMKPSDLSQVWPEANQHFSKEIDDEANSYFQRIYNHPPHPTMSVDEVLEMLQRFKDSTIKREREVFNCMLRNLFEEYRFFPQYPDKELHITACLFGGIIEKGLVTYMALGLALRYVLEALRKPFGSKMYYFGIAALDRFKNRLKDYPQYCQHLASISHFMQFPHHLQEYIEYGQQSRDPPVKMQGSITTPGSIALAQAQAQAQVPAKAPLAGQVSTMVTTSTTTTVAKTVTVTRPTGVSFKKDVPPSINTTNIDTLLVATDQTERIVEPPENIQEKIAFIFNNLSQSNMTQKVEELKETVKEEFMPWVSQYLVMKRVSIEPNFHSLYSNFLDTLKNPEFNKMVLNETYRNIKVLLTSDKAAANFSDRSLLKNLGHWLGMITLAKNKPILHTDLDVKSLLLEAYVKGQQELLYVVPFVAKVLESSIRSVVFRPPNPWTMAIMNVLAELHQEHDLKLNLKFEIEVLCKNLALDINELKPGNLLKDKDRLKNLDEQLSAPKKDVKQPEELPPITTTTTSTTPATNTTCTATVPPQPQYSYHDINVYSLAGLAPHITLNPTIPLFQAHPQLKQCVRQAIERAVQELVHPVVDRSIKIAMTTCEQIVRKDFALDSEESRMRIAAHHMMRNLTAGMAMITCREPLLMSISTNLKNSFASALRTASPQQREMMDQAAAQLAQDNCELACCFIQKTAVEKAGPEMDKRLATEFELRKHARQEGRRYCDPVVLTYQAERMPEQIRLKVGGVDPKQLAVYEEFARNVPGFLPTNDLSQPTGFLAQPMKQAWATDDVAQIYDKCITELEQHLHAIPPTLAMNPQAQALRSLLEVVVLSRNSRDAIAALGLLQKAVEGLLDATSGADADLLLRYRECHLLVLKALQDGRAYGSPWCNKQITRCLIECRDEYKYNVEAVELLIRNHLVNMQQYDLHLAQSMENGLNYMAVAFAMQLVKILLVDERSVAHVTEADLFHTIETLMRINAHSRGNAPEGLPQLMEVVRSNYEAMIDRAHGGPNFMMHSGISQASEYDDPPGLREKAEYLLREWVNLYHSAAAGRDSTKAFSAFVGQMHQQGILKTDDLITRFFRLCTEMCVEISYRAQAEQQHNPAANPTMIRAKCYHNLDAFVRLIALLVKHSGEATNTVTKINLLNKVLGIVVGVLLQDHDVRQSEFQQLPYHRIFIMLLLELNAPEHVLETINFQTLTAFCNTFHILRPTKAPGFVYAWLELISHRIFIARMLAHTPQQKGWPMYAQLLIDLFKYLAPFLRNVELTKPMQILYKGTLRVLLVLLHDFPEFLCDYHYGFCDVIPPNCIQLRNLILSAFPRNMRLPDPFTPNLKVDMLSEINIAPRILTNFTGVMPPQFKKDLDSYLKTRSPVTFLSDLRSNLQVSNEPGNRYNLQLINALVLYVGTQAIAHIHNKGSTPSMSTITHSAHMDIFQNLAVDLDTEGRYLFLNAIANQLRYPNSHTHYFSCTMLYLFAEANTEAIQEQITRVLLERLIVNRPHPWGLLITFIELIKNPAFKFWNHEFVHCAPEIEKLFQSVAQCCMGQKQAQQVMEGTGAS
Chain of UniProt P51798 (P51798 whole entry, looked up): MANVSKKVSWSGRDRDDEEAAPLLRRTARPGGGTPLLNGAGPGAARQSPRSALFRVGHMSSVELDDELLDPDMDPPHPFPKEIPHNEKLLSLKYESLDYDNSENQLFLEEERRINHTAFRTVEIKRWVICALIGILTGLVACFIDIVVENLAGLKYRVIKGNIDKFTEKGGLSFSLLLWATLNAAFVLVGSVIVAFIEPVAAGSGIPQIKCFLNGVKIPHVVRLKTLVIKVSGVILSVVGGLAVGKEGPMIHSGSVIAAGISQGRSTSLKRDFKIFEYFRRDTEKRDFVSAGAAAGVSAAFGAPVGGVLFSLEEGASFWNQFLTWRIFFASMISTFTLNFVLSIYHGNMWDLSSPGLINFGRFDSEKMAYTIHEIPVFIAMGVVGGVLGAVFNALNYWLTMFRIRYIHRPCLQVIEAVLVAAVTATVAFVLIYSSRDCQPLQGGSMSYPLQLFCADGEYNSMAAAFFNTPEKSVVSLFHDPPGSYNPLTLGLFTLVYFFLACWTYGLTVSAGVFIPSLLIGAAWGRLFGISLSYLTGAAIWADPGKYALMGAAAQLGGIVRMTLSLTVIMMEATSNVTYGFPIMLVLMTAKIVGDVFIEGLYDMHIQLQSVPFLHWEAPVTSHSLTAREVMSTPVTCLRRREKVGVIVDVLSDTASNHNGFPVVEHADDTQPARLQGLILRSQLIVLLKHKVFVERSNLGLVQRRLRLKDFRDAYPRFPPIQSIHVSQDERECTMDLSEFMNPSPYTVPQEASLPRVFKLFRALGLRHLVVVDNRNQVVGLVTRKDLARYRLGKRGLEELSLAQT
Chain of UniProt P42574 (P42574 whole entry, looked up): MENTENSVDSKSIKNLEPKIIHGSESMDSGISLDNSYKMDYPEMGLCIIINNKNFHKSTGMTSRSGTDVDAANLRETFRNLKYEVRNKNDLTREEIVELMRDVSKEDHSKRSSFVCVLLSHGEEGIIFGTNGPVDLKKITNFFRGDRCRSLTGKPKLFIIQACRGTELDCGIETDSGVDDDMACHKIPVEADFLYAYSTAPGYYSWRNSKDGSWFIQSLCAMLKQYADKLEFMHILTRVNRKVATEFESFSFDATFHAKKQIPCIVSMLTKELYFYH
Chain of UniProt Q9UIV1 (Q9UIV1 whole entry, looked up): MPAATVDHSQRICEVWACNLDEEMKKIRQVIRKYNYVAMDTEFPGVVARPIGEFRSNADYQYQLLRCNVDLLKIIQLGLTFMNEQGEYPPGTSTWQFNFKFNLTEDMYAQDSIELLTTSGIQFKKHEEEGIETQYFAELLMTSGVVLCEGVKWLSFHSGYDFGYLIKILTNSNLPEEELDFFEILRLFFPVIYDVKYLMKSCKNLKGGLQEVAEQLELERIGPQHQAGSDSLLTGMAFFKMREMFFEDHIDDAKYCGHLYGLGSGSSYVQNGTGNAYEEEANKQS
Chain of UniProt O15182 (O15182 whole entry, looked up): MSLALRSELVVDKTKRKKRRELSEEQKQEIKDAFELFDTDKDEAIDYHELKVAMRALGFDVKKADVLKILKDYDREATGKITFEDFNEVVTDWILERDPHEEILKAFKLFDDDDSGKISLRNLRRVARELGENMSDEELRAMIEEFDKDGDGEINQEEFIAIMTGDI
Chain of UniProt O14757 (O14757 whole entry, looked up): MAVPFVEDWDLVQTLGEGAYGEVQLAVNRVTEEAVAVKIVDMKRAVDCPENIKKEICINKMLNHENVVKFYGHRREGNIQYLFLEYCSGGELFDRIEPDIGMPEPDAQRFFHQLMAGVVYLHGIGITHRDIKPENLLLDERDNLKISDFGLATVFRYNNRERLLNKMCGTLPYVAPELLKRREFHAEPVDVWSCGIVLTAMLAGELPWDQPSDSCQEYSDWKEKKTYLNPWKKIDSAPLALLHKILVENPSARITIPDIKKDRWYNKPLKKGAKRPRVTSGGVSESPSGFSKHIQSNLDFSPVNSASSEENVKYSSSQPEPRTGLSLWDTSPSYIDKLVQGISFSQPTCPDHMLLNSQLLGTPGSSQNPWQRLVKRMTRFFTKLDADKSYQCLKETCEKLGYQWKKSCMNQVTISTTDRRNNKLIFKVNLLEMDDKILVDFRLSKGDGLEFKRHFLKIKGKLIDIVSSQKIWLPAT
Chain of UniProt P30305 (P30305 whole entry, looked up): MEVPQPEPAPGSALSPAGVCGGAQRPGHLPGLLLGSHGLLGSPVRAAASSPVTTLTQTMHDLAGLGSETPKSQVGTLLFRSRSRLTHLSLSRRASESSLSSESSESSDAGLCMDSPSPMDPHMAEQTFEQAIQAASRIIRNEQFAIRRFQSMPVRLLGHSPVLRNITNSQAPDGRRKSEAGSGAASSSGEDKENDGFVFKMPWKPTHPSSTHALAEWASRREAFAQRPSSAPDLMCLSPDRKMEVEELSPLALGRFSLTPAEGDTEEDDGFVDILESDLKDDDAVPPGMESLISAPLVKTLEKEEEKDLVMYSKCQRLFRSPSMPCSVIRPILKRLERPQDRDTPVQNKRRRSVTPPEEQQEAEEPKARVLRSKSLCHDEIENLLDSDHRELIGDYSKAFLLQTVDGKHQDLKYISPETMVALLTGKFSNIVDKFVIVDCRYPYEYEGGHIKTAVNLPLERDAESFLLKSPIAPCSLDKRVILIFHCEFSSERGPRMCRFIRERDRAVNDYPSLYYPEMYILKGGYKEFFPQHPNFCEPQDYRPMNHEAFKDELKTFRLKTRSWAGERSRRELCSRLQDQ
Chain of UniProt Q9NRR8 (Q9NRR8 whole entry, looked up): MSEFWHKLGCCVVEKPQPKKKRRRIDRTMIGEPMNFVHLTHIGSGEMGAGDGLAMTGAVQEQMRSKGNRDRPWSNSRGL

log2 fold change, inactive:
CLCN7 (UniProt P51798) -0.007
CCZ1 (UniProt P86791) 0.028
C1D (UniProt Q13901) -0.002
CNOT7 (UniProt Q9UIV1) -0.026
CDC42BPA isoform 6 (UniProt Q5VT25) 0.051
COMMD1 (UniProt Q8N668) 0.122
CETN3 (UniProt O15182) 0.008
C4orf33 (UniProt Q8N1A6) 0.055
CDK9 isoform 2 (UniProt P50750) 0.014
CDC25B isoform 4 (UniProt P30305) 0.032
CHEK1 (UniProt O14757) 0.029
CD53 (UniProt P19397) -0.006
CRTC2 (UniProt Q53ET0) 0.181
CDK4 (UniProt P11802) -0.009
CNOT1 (UniProt A5YKK6) 0.044
CPSF1 (UniProt Q10570) 0.058
CLUH, A0A494C0R8 0.092
CEPT1 (UniProt Q9Y6K0) -0.023
CELF2 isoform 3 (UniProt O95319) -0.008
CDC42SE1 (UniProt Q9NRR8) -0.236
CASP3 (UniProt P42574) -0.029
CDK12 (UniProt Q9NYV4) 0.026
COQ9 (UniProt O75208) -0.006
